Screening data as filed in PubChem BioAssay.
Shown are actives, neighbours in structure and some others; about 7.6% of the full set was active somewhere.
BRCA1 expr up = activators of BRCA1 expression | AID 624202 | actives 1.1% (n = 380,000) | Potency, µM (top dose mostly 46.1 µM), inactives show at the highest dose activation, most hits filed as activators | MCF7-BRCA1-FFLuc reporter, luminescence, 48 h; response scale: scaled: vehicle 0%, 10 µM genistein 100%; note: potency is the fitted concentration of half-maximal effect; nearly all actives have a fitted effect of over 80% in size
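First, MCF7-BRCA1-FFLuc cells (2000/well) attach for 2 h; next, compounds are pin-added and incubated 48 h at 37 °C; finally, luciferase reagent is added and luminescence read after 15 min.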
RORgamma inh = blocks mouse ROR gamma transcriptional activity | Potency, µM (doses to about 53.6 µM), for the others: top-dose activity change, negative = inhibition, most hits filed as inhibitors | P51450 | Drosophila S2 Gal4-RORgamma UAS-luciferase reporter, 20 h | AID 2551 | actives 5.4% (n = 310,000); note: potency is the fitted concentration of half-maximal effect; % is set by controls: 0 for no effect and ±100 for the full control effect; nearly all actives have a fitted effect of over 60% in size
Target sequence (P51450 whole entry, looked up, the tested form may be a part): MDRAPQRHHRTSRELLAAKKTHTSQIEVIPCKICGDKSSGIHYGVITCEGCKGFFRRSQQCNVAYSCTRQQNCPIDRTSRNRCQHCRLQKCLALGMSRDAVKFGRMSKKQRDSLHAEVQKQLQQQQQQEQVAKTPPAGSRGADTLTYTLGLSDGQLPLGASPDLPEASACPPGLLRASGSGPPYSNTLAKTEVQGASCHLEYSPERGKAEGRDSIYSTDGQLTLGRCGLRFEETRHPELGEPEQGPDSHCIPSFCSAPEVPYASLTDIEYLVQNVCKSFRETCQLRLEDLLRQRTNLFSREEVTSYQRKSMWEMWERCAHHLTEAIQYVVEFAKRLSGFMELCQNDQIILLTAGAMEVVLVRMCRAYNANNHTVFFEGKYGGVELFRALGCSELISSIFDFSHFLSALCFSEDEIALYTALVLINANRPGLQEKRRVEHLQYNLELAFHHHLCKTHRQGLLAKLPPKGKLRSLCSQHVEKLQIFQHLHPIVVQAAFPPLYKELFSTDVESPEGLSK
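Drosophila Schneider cells stably carrying a metallothionein-driven Gal4 DBD–ROR gamma fusion and a UAS-Photinus luciferase reporter were exposed to compound for 1 hr, then induced with copper sulfate (700 uM final) for 20 hr at ambient temperature before luminescence reading.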
Giardia kill = Giardia lamblia killing | actives 0.15% (n = 340,000) | activity change, % at 7.66 µM, hits read low | Giardia lamblia trophozoite viability; in the data active = activity change below about -80%; inconclusive = between about -30% and that limit;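 note: parasites exposed to compound for two days anaerobically before the ATP read; % is set by controls: 0 for no effect and ±100 for the full control effect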
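Luminescent ATP signal served as the viability read-out, measured 15-30 min after adding ATP detection reagent to trophozoites that had been incubated with compounds for 48 hrs at 37 deg C anaerobically at 100 cells/well.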
p53 reactivation = restores transcriptional activity of mutant p53; H1299 p53-A138V BP100-luciferase reporter, luminescence, 24 h; Potency, µM (doses to about 92.2 µM), for inactives: at the top dose activity change, positive = activation, most hits filed as activators; actives 0.063% (n = 320,000); note: potency is the fitted concentration of half-maximal effect; % of control where 0% means no effect; nearly all actives have a fitted effect of over 45% in size
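H1299 (p53-null), stable ts p53-A138V + BP100-Luc; 1000 cells/well, Opti-MEM/10% FBS; cpd 4 pt, 1:5; 24 h, 37 deg C, 5% CO2; detection reagent 10 min RT; luminescence.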
Gal4-VP16 FLuc = inhibits Gal4-VP16 luciferase reporter, ROR gamma counter-screen; Drosophila S2 Gal4-VP16 UAS-luciferase, luminescence, 20 h; Potency, µM (series often up to 53.6 µM), inactives show at the top dose activity, negative = inhibition, most hits filed as inhibitors; actives 3.5% (n = 310,000); AID 2546;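 note: Gal4-VP16 expression switched on by copper sulfate through the metallothionein promoter; potency is the fitted concentration of half-maximal effect; % is set by controls: 0 for no effect and ±100 for the full control effect; nearly all actives have a fitted effect of over 50% in size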
ELG1 repair inh = inhibitors of ELG1-dependent DNA repair in HEK293T cells; Potency, µM (series often up to 46.1 µM), without a hit: at the top dose activity change, negative = inhibition, hits mostly inhibitors; HEK293T ELG1-luciferase reporter, luminescence, 16 h; DNA damage induced by 5-fluorouridine; actives 2.3% (n = 330,000); note: potency is the fitted concentration of half-maximal effect; % is set by controls: 0 for no effect and ±100 for the full control effect; nearly all actives have a fitted effect of over 55% in size
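In this reporter screen, reduction of luminescence relative to DMSO vehicle indicated activity. Compounds and 5-fluorouridine were added together to 2,000 cells per well, incubated for 16 hr at 37 °C, then developed with ONE-Glo.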
* = called active by the depositor; ? = inconclusive; . = no result given; [ ] = remark or other dose. Unless noted, calls come from the whole dose curve; as a rule, active = well fitted curve in the direction sought with a large enough effect; inconclusive = small, poorly fitted or top-dose-only effect, or another doubt; inactive = no such curve, though single readings can be large; an effect the other way counts as inactive or inconclusive.

SMILES | BRCA1 expr up | RORgamma inh | Giardia kill | p53 reactivation | Gal4-VP16 FLuc | ELG1 repair inh
Fc1cccc(Cc2c(-c3ccc(Cl)cc3)nc3ccc(Br)cn23)c1 | 20.4% | . | . | . | . | .
CC(=O)c1cccc(NC(=O)c2cc(=O)c3ccccc3o2)c1 | -23.7% | 14.7% | -13.0 | . | 6.1% | 20.4%
Cn1c(=O)c(=O)n(C)c2cc(S(=O)(=O)CCC(=O)Nc3cccc(C(F)(F)F)c3)ccc21 | 8.1% | -10.7% | -22.1 | -1.6% | -0.8% | 0.0%
CCn1c(=O)c(CCC(=O)N2CCN(c3ccccn3)CC2)c(C)c2c(C)nn(-c3cccc(C)c3)c21 | 17.1% | 14.0% | 10.2 | -3.4% | 0.0% | 6.51µM*
CSc1nc(N)nc(SCC(=O)C23CC4CC(CC(C4)C2)C3)c1C#N | -54.6% | ? | 7.0 | ? | -16.4% | 20.6µM*
CCCCn1c(NS(=O)(=O)c2ccccc2)c(S(=O)(=O)c2ccc(C)cc2)c2nc3ccccc3nc21 | -71.5% | -3.2% | -16.0 | -4.1% | -10.2% | 18.4µM*
COc1ccccc1OCc1ccc(C(=O)NCc2cccnc2)o1 | 11.1% | 13.7% | 5.0 | 4.2% | 1.5% | -10.2%
COc1ccc(C)cc1S(=O)(=O)N1CCCC(N2CCOCC2)C1 (stereo not drawn) | -18.8% | 4.9% | 9.7 | 15.3% | -0.9% | -7.6%
c1ccc(Oc2cccc(OCCCCN3CCCC3)c2)cc1 | -25.6% | -17.1% | -3.5 | 3.7% | 1.2% | 6.1%
c1ccc(-c2ccc(-n3ccnc3)cc2)cc1 | 10µM* | ? | -16.9 | ? | 1.1% | ?
COC(=O)c1sc2ccccc2c1-n1cccc1C(=O)C(=O)Nc1ccc(F)cc1 | -12.1% | 18.6% | 5.7 | 0.5% | -24.8% | 14.6µM*
CCOc1ccc2nc(N=NC3=C(O)CC(C)(C)CC3=O)sc2c1 | -52.6% | 2.24µM* | -4.5 | 5.1% | 3.2% | ?
O=C(CN1CCCCC1)NN(Cc1ccccc1)c1ccccc1 | 0.0% | -25.0% | 8.8 | 4.6% | -13.0% | 10.5%
c1ccc2sc(SN3CCOCC3)nc2c1 | 0.1% | 10µM* | 5.3 | 12.4% | 7.08µM* | 21.0%
O=c1oc2cc(O)ccc2cc1-c1ccccc1 | 10µM* | 6.5% | -23.2 | ? | 2.6% | ?
COc1ccc(/C=C/C(=O)Nc2ccccc2F)cc1S(=O)(=O)N1CCOCC1 | 4.3% | . | 60.8 | 3.5% | . | ?
CCn1cc(/C=C/C(=O)NCc2c(C)nn(C)c2C)cn1 | 0.9% | 2.2% | 15.5 | 23.8% | -1.5% | ?
C=C1C(=O)CC2=C1[C@](Cc1ccc(F)cc1)(C(=O)OC)N(C(=O)c1ccccc1)C2 | 8.1% | . | . | . | . | .
C/C(=N\NC(=S)Nc1c(C)cccc1C)c1ccc(OC(F)F)cc1 | -75.1% | 3.16µM* | -14.8 | -7.7% | 5.62µM* | ?
CCOc1ccc(Cc2nnc(SCC(=O)Nc3ccccc3)n(N)c2=O)cc1 | 8.0% | . | 21.1 | -1.6% | . | 28.9%
Cn1cccc1/C=N/n1c(-c2ccc(Cl)cc2)n[nH]c1=S | -11.5% | 2.51µM* | 3.1 | -2.5% | ? | 3.7%
CC(=C/c1ccccc1)/C=N/NC(=O)c1ccccn1 | -47.9% | 8.91µM* | -28.2 | -2.3% | 10µM* | ?
Cc1ccc(-c2nn3c(C)nnc3c3ccccc23)cc1S(=O)(=O)N1CCN(CCO)CC1 | -71.1% | -40.4% | 1.1 | -33.4% | 0.7% | ?
N#CC1=C(SCC(N)=O)NC(=O)CC1c1cccc2ccccc12 (stereo not drawn) | 8.4% | . | -1.1 | . | . | .
CCn1cc(C(=O)O)c(=O)c2cnc(N3CCN(C(=S)NC(=O)c4ccc(Br)cc4)CC3)nc21 | -40.0% | 0.562µM* | ? | -2.1% | -10.5% | 0.3%
SMILES | BRCA1 expr up | RORgamma inh | Giardia kill | p53 reactivation | Gal4-VP16 FLuc | ELG1 repair inh
COc1ccc2nc(/C=N/NC(=O)CCNC(=O)OC(C)(C)C)ccc2c1 | 6.31µM* | 30.4% | 2.4 | ? | -5.0% | ?
CNC(=S)NN(c1ccccc1)c1ccccc1 | 6.2% | 17.8µM* | -8.7 | -4.1% | ? | -17.0%
COC(=O)c1ccc(S(=O)(=O)NCc2ccco2)o1 | 25.0% | 22.3% | -8.4 | -0.7% | -2.0% | 1.3%
C/C(=N\NC1=NCCN1)c1ccccc1 | 2.6% | 17.9% | -4.9 | -2.0% | -4.9% | -1.8%
CC1(CCc2ccccc2)NC(=S)N(c2ccccc2)N1 (stereo not drawn) | -7.4% | ? | -7.5 | ? | 20µM* | 18.5%
CCOC(=O)c1ccc(NC(=O)c2ccc(=O)n(Cc3cccc(C)c3)c2)cc1 | -35.0% | . | . | . | . | .
COc1ccc(NC(=O)Cn2c(C)c3cnn(-c4ccccc4)c(=O)c3c2C)c(OC)c1 | 7.1% | . | . | . | . | .
CCOc1cccc(C(=O)NC(=S)Nc2ccc(N3CCN(CC)CC3)cc2)c1 | 3.2% | 11.2µM* | -4.4 | -2.5% | ? | ?
Cc1nc(NCCN2CCOCC2)c2nnn(Cc3c(F)cccc3Cl)c2n1 | -8.0% | 12.0% | 5.5 | -0.9% | -9.4% | -6.8%
CC1=CCC(COC(=O)Nc2ccccc2)CC1 (stereo not drawn) | 3.55µM* | -19.0% | 14.2 | ? | -18.8% | ?
N#C/C(=C/c1ccc(-c2ccccc2)o1)c1nc(-c2cccs2)cs1 | 0.5% | ? | -11.3 | 25.4% | 0.1µM* | ?
Cc1cccc2c1OCC/C2=N\NC(=O)COc1ccccc1 | 11.2µM* | -29.7% | -12.5 | 6.2% | -22.7% | ?
Cc1ccc2nc3c(cc(C(=O)NC4CCS(=O)(=O)C4)n3Cc3ccccc3)c(=O)n2c1 (stereo not drawn) | -8.0% | 0.0% | -4.3 | -4.2% | -17.1% | ?
CNC(=S)N/N=C(\C)c1ccc(N2CCOCC2)cc1 | 8.91µM* | 7.94µM* | 12.4 | ? | ? | ?
Fc1ccc(-c2cc(C(F)(F)C(F)F)[nH]n2)cc1 | 9.3% | 2.4% | -7.0 | 13.3% | 12.6µM* | 10.8%
Clc1ccc(Cn2c(/C=C/c3ccco3)nc3ccccc32)cc1 | 64.7% | ? | -4.1 | ? | ? | ?
CCn1ccc(C(=O)NCCCN2CCCC2=O)n1 | 36.7% | 0.4% | 11.2 | 16.6% | 0.1% | 11.2%
CCOC(=O)c1csc(N/N=C2\CCc3ccccc32)n1 | 45.5% | 10µM* | 30.0 | 6.7% | ? | 8.9%
Cc1ccc(SCc2c(C(=O)N/N=C/c3ccc(C)o3)nnn2-c2nonc2N)cc1 | -25.0% | . | . | . | . | .
CCCS/C(N)=N/N=C/c1ccccc1O | 49.1% | 0.631µM* | -11.5 | ? | 1.41µM* | ?
Cc1cc(C(=O)N/N=C/c2c(C)nn(-c3ccccc3)c2C)n[nH]1 | 59.1% | 3.1% | 0.8 | 5.1% | 7.8% | ?
O=C(C1=C[C@@H](c2ccc(Br)cc2)C[C@@H](OCc2ccc(CO)cc2)O1)N1CCN(Cc2ccccc2)CC1 | -24.3% | 41.6% | -3.0 | 1.9% | -4.0% | 23.1µM*
CC(O)CNc1nc2c(c(=O)n(Cc3ccccc3)c(=O)n2C)n1C (stereo not drawn) | 2.8% | 3.1% | -2.7 | -4.1% | 0.4% | -13.3%
